{
  "source": "PubChem BioAssay (Tox21)",
  "note": "Records with an inconclusive call do not appear. A call without a number means that no potency is given here. Activity calls are given as the source filed them. Calls follow the shape of the dose curve; as a rule, active = well fitted inhibition curve with a large enough effect in the repeat runs; inconclusive = weak or mixed curves; inactive = flat fitted curve, though single readings scatter. Potency is read from the fitted curve at half-maximal effect.",
  "data": [
    {"molecular_target": "Voltage-gated inwardly rectifying potassium channel KCNH2 (Homo sapiens) (UniProt Q12809)", "sequence (Q12809 whole entry, looked up)": "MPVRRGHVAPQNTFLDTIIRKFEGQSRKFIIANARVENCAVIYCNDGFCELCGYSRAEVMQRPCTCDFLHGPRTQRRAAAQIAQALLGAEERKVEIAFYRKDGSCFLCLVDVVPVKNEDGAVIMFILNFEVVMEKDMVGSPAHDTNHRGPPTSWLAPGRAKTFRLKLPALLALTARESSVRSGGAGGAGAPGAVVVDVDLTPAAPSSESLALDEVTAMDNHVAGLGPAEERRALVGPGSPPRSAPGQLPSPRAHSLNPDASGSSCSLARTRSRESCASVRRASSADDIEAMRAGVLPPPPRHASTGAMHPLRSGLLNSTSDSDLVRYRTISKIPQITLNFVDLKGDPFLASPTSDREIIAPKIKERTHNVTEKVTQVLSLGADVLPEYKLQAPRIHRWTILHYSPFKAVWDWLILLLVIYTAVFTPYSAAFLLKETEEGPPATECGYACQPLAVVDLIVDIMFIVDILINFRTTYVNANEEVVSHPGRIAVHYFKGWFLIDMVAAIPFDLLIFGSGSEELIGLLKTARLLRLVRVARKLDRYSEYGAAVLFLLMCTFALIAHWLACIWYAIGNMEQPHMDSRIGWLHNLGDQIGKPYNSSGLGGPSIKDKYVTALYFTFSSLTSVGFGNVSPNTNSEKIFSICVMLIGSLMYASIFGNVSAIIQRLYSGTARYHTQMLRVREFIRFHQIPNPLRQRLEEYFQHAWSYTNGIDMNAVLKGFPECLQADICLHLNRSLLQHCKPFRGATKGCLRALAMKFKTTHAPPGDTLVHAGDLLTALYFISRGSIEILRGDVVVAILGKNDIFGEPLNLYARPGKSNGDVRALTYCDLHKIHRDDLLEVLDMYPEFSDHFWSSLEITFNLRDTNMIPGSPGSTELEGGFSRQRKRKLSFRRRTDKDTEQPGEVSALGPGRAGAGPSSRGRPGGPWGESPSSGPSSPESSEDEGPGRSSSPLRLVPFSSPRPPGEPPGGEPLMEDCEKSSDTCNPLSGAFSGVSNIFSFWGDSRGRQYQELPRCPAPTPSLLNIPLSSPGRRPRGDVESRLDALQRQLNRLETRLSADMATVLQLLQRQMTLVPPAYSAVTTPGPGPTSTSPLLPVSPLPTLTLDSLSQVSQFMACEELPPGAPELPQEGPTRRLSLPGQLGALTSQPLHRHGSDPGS", "test": "Human Ether-a-go-go-Related Gene (hERG) channel small molecule antagonists: fluorescence cell-based qHTS assay (AID 1671200); also: nearly all actives have a fitted effect of over 50% in size", "conditions": "hERG-U2OS cells, FluxOR thallium flux fluorescence; series mostly up to 76.8 µM", "excerpt": "National Center for Advancing Translational Sciences [NCATS]\nU.S. Environmental Protection Agency [EPA]\nNational Institutes of Environmental Health Sciences [NIEHS]\nNational Toxicology Program [NTP]\nU.S. Food and Drug Administration [FDA]\nMutations in the hERG channel cause Long QT (LQT) syndrome. LQT syndrome is a cardiac disorder which can cause ventricle arrhythmia and sudden death. Additionally, compounds which block the hERG channel can cause acquired LQT syndrome. Several FDA approved drugs have been removed from the market due to their hERG blocking activity. A cell-based hERG channel inhibition assay can be used to screen chemical compounds that inhibit hERG channel. This assay measures hERG channel activity using thallium ions as surrogate ions to measure potassium into the cells.\nTox21 Assay Protocol Summary:\nhERG-U2OS cells were resuspended in culture medium and dispensed into 1536-well, black wall/clear-bottom plates at 1000cells/well/3uL using a Multidrop Combi dispenser (Thermo Fisher, Waltham, MA). After plates were incubated at 37 C overnight, 3 uL of Loading Buffer provided by FluxOR II Potassium Ion Channel Assay kit (Thermo, Carlsbad, CA) was added to each well. The assay plates were then incubated at room temperature in the dark for 1h. […] After the assay plates were incubated at room temperature for 10 min, 1 uL of Stimulus Buffer provided by FluxOR II Potassium Ion Channel Assay kit was added into each well and fluorescence intensity (480nm excitation/540nm emission) was continuously measured for 2 min at 1 second intervals using a Functional Drug Screening System (FDSS) 7000EX kinetic plate reader (Hamamatsu, Japan).", "values": [
      {"smiles": "O=C1CCCCO1", "Potency": "inactive"},
      {"smiles": "Cc1ccc2c(c1)C(=O)c1ccccc1C2=O", "Potency": "inactive"},
      {"smiles": "c1ccc(-c2nn[nH]n2)cc1", "Potency": "inactive"},
      {"smiles": "Cc1cc(C)c(C(=O)O)c(C)c1", "Potency": "inactive"},
      {"smiles": "O=C1CCC(=O)N1Cl", "Potency": "inactive"},
      {"smiles": "CCC[C@@H]1C[C@@H](C(=O)N[C@@H]([C@H]2O[C@H](SC)[C@H](O)[C@@H](O)[C@H]2O)[C@@H](C)O)N(C)C1", "Potency": "inactive"},
      {"smiles": "CC1(C)CC(OC(=O)CCCCCCCCC(=O)OC2CC(C)(C)NC(C)(C)C2)CC(C)(C)N1", "activity change, negative = inhibition": "-0.993% [at 15.8 µM] (inactive)"},
      {"smiles": "C=C(C)[C@@H]1CC=C(C)C(=O)C1", "Potency": "inactive"},
      {"smiles": "N[C@@H](CSCCCO)C(=O)O", "activity change, negative = inhibition": "17.6% [at 15.8 µM] (inactive)"},
      {"smiles": "COC(C)(OC)OC", "Potency": "inactive"},
      {"smiles": "CC12CCC(C1)C(C)(C)C2O", "note": "(stereo not given)", "Potency": "inactive"},
      {"smiles": "CC1(C)Cc2cccc(N)c2O1", "Potency": "inactive"},
      {"smiles": "C=CCCCC", "Potency": "inactive"},
      {"smiles": "CCCCCCCCCCCCCCCCCCOCCO", "activity change, negative = inhibition": "3.84% [at 15.8 µM] (inactive)"},
      {"smiles": "CCCCCc1cccc(=O)o1", "Potency": "inactive"},
      {"smiles": "CN(C)C(C)(C)CO", "Potency": "inactive"},
      {"smiles": "Cc1ccc(C(=O)O)cc1[N+](=O)[O-]", "Potency": "inactive"},
      {"smiles": "CC1OCCC1=O", "note": "(stereo not given)", "Potency": "inactive"},
      {"smiles": "O=C(CCCCC(=O)Nc1c(I)cc(I)c(C(=O)O)c1I)Nc1c(I)cc(I)c(C(=O)O)c1I", "Potency": "inactive"},
      {"smiles": "CCOC(CN1CCN(CC(C)C(=O)c2ccccc2)CC1)c1ccccc1", "note": "(stereo not given)", "Potency": "10.4 µM (active)"},
      {"smiles": "CCC(C(=O)OCCN1CCOC(c2ccccc2)C1C)c1ccccc1", "note": "(stereo not given)", "Potency": "inactive"},
      {"smiles": "CCNC(=O)NCc1cccc(Cl)c1", "Potency": "inactive"},
      {"smiles": "O=C[O][Al]([O]C=O)[O]C=O", "Potency": "inactive"},
      {"smiles": "O/N=C/C=N/O", "Potency": "inactive"},
      {"smiles": "CCCC(=O)OCCC(C)CCC=C(C)C", "note": "(stereo not given)", "Potency": "inactive"},
      {"smiles": "CC(=O)CC(=O)Nc1ccc(C)cc1C", "Potency": "inactive"},
      {"smiles": "C/C(CC(C)C)=N\\O", "Potency": "inactive"},
      {"smiles": "O=S(=O)(O)c1ccc2c(N=Nc3ccc(S(=O)(=O)O)c4ccccc34)c(O)c(S(=O)(=O)O)cc2c1", "activity change, negative = inhibition": "1.92% [at 6.97 µM] (inactive)"},
      {"smiles": "C=CCSSCCC", "Potency": "inactive"},
      {"smiles": "CN(C)CC/C=C1/c2ccccc2COc2ccc(CC(=O)O)cc21", "Potency": "inactive"},
      {"smiles": "CCCC(=O)Nc1ccc(OCC(O)CNC(C)C)c(C(C)=O)c1", "note": "(stereo not given)", "Potency": "inactive"},
      {"smiles": "CC(C)[C@H]1CC[C@H](C)C[C@@H]1O", "Potency": "inactive"},
      {"smiles": "CCC(C)C(C)=O", "note": "(stereo not given)", "Potency": "inactive"},
      {"smiles": "C#CCN[C@@H]1CCc2ccccc21", "Potency": "inactive"},
      {"smiles": "O=C(CCCl)NCCc1ccccc1", "Potency": "inactive"},
      {"smiles": "C[Si]1(C)O[Si](C)(C)O[Si](C)(C)O[Si](C)(C)O[Si](C)(C)O1", "Potency": "inactive"},
      {"smiles": "O=C(O)CSCC(=O)NC1CCSC1=O", "note": "(stereo not given)", "Potency": "inactive"},
      {"smiles": "CC1c2ccccc2CN1NC(=O)c1ccc(Cl)c(S(N)(=O)=O)c1", "note": "(stereo not given)", "Potency": "inactive"},
      {"smiles": "C[C@]12CCC(=O)C=C1CC[C@H]1[C@@H]3CC[C@](O)(C(=O)CO)[C@@]3(C)C[C@H](O)[C@@]12F", "Potency": "inactive"},
      {"smiles": "CC(S)C(C)S", "note": "(stereo not given)", "Potency": "inactive"}
    ]}
  ]
}
